Sampled rows, rich in hits. Any-hit rate of the full collection: about 5.7%.
ATXN2 expr inh: Primary qHTS for Inhibitors of ATXN expression; Potency, µM (top dose mostly 57 µM), usual class: inhibitors; 0.72% of 360,000 active; HEK-293 ATXN2-luciferase reporter, luminescence, 24 h; note: nearly all actives have a fitted effect of over 55% in size
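qHTS (up to 57 uM final) was run with 24 h compound exposure of reporter cells at 37 °C. Each well was multiplexed: SteadyGlo luminescence measured ATXN2-luciferase expression after a fluorogenic Gly-Phe-AFC viability readout (25 uM final).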
HepG2 viability: qHTS for Inhibitors of TGF-b: Cytotox Counterscreen; HepG2 CAGA-GFP viability, ATP luminescence, 18 h; Potency, µM (doses to about 46.1 µM), most hits filed as cytotoxic; 0.76% of 410,000 active; AID 588856, 2011
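CellTiter-Glo luminescence gave cytotoxicity after 18 hours at 37 degrees C. The cells were HepG2 CAGA-GFP in 1% FBS DMEM, stimulated with 500 pg/mL TGF-beta after compound addition. %Activity was normalised to no-cell wells (complete cell-killing) and DMSO (no toxicity), and curves were fitted and classified.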
IL-1B inflam inh: qHTS for Inhibitors of Inflammasome Signaling: IL-1-beta AlphaLISA Primary Screen; THP-1 LPS/ATP IL-1B secretion, AlphaLISA, 16 h; stronger effect = lower value; activity change, % at 57.5 µM; 4.7% of 360,000 active; AID 743279, 2014; in the data active = activity change below about -50%; inconclusive = mostly about -30% to -49%
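THP-1 cells pretreated 1 hr with compounds (up to 57.5 uM final), then stimulated with LPS (250 ng/mL final) plus ATP (1.25 mM final); secreted IL-1B measured by AlphaLISA after 16 hr, decreased signal indicating inhibition.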
TGFb inhibitor: qHTS for Inhibitors of TGF-b; 1.2% of 410,000 active; HepG2 CAGA-GFP TGF-b/SMAD3 reporter, GFP fluorescence, 18 h; TGF-beta stimulated, 500 pg/mL final; Potency, µM (series often up to 46.1 µM), most hits filed as inhibitors; AID 588855, 2011; note: nearly all actives have a fitted effect of over 65% in size
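Using HEPG2 CAGA-GFP reporter cells at 1000 cells/well, we pinned test compounds, stimulated with recombinant TGF-beta (500 pg/mL final) and measured total well GFP after 18 h.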
ATXN viability: Viability Counterscreen for Primary qHTS for Inhibitors of ATXN expression | 0.49% of 400,000 active | Potency, µM (highest dose often 56.7 µM), usual class: cytotoxic | S2 cells (HEK-293 line with an ATXN2-luciferase reporter) viability, CellTiter-Fluor protease fluorescence, 24 h | AID 651635, 2014; note: nearly all actives have a fitted effect of over 40% in size
A number is an active result; - = inactive; ? = inconclusive; . = no result given; ! = not confirmed by another sample. Unless noted, calls come from the whole dose curve; as a rule, active = well fitted curve in the direction sought with a large enough effect; inconclusive = small, poorly fitted or top-dose-only effect, or another doubt; inactive = no such curve, though single readings can be large; an effect the other way counts as inactive or inconclusive.

SMILES | ATXN2 expr inh | HepG2 viability | IL-1B inflam inh | TGFb inhibitor | ATXN viability
CCOC(=O)c1c(NC(=O)COC(=O)c2cccnc2OCC)sc(C(=O)N(CC)CC)c1C | ? | - | -60.1 | - | ?
COc1ccc(OC)c(-c2csc(NC(=O)Cc3cc(OC)c(OC)c(OC)c3)n2)c1 | - | - | - | ? | -
CCN(CC)CCOc1ccc(/C(=C(/Cl)c2ccccc2)c2ccccc2)cc1 | 25µM! | 10µM! | ? | ? | .
COc1ccc(-c2c(C)nn3c(N4CCCCCC4)cc(C)nc23)cc1OC | ? | - | -82 | ? | ?
CCC(=O)NC(c1cc(Cl)c2cccnc2c1O)C(C)C (centres undefined) | 7.1µM | - | . | 2.8µM | ?
CC1(C)CC(=O)C=C(c2ccc(-c3cnc4ccccc4c3)cc2)C1=O | ? | - | - | - | 7.9µM
Cc1ccc(CNC(=O)CSc2ncc3c(n2)-c2cc(Cl)ccc2N(C)S3(=O)=O)cc1 | - | - | . | - | -
COc1cccc(-n2c(=O)c3sc4ccccc4c3n(CC(=O)Nc3ccc(F)cc3F)c2=O)c1 | - | - | . | - | ?
Cc1n[nH]c(C)c1S(=O)(=O)N(CC(=O)NCc1ccccc1Cl)c1ccc(C(C)C)cc1 | ? | - | . | ? | 31.6µM
CCCN1CCN(c2cc3c(cc2F)c(=O)c(S(=O)(=O)c2ccc(CC)cc2)cn3CC)CC1 | . | - | . | ? | .
CC1CCN(CCCC(=O)c2ccc(F)cc2)CC1 | - | . | . | . | -
CCc1c(-c2ccc(OC)cc2)ncn1Cc1cccc(-c2ccccc2)c1 | . | . | - | . | .
CN1C2C=CC(=O)C1C1C(=O)N(c3ccccc3)C(=O)C12 (centres undefined) | ? | - | -118 | - | ?
Cn1c(-c2ccc3c(c2)OCO3)cc(=O)c2ccccc21 | - | - | - | - | -
Cc1cccc(Oc2nc(-c3ccccn3)nc3ccccc23)c1 | - | 11µM | -99 | ? | ?
Clc1cccc(N/N=C(\Cc2nc3ccccc3[nH]2)c2ccccc2)c1 | - | - | -104 | ? | ?
CC(C)c1ccc(NC(=O)CSc2nc(=O)n(Cc3cccnc3)c3c2CCC3)cc1 | - | - | . | 11µM | -
CCOc1ccc(NC(=O)CC2C(=O)N(c3cccc(C)c3)C(=O)N2Cc2cccnc2)cc1 (centres undefined) | . | - | . | - | .
CC1(C)CC(=O)C=C(c2ccc(Oc3ccccc3)cc2)C1=O | - | - | - | - | ?
Cc1ccccc1NC(=S)NCc1ccc(F)cc1 | - | - | - | - | -
COc1ccc(CCNC(=O)c2c(C)nn(-c3ccc(F)cc3)c2-n2cccc2)c(OC)c1OC | ? | - | . | - | .
Nc1ncc([N+](=O)[O-])c(Oc2ccccc2F)n1 | - | - | - | - | -
CCCN(CCC)CCCNC(=O)c1cn(CC)c2ccc(S(=O)(=O)N3CCc4ccccc4C3)cc2c1=O | ? | - | -103 | - | -
COc1ccc(NC(=O)Nc2nc(C(N)CC(C)C)cs2)cc1 (centres undefined) | - | - | ? | ? | -
Cc1ccc(Nc2nnc(-c3ccc(C)c(S(=O)(=O)N4CCN(C)CC4)c3)c3ccccc23)cc1 | - | - | . | - | -
SMILES | ATXN2 expr inh | HepG2 viability | IL-1B inflam inh | TGFb inhibitor | ATXN viability
O=c1c2ccccc2oc2ccc(NCCCn3ccnc3)cc12 | - | - | -58 | - | -
CCN1CCN(c2nc(N)c([N+](=O)[O-])c(Nc3cccc(C)c3)n2)CC1 | - | - | . | ? | ?
CN(C)CC(C)(O)c1ccc2c(c1)CN(Cc1cccn1-c1ncccn1)CCO2 (centres undefined) | . | . | . | . | -
Cc1cc(Cl)c(S(=O)(=O)Nc2ccc3c(c2)OCCO3)cc1OCC(=O)NC1CCCCC1 | - | - | -52.9 | - | -
CC(C)CC(=O)O/N=C1\C(=O)N(c2ccccc2)c2ccccc21 | - | - | -64 | - | -
Cc1ccc(NC(=O)NCCCN2CCCC2=O)cc1 | - | - | - | - | -
CCCN1CCN(CCCNC(=O)c2ccc3c(c2)sc2nc(-c4ccc(C)cc4)cn23)CC1 | . | - | . | ? | .
Cc1ccc(Nc2nc3nonc3nc2Nc2cccc(C(F)(F)F)c2)cc1Cl | . | - | . | ? | .
CCOc1ccccc1CNC(=O)c1cc2c(=O)n(Cc3ccccc3)ccc2nc1C | ? | - | . | ? | -
COc1ccc(-c2nc3ccccc3n2Cc2ccc(Cl)cc2)cc1 | - | - | . | 15.8µM | ?
O=C(Nc1ccc2c(c1)OCCO2)c1cccc(Br)c1 | - | - | -54 | - | ?
COc1ccc(/C=N/N(Cc2ccccc2)c2ccccc2)cc1O | - | - | -86 | ? | -
O=C(/C(N=Nc1cccc(C(F)(F)F)c1)=C(/O)c1cccs1)C(F)(F)F | ? | - | -62 | 13µM | ?
CCn1ccnc1CN(C)Cc1cn(-c2cccc(C)c2)nc1-c1cccc(F)c1 | . | - | -62 | ? | 25µM
COCCNC(=O)CSc1nc(-c2ccc(F)cc2)[nH]c1-c1ccc(Cl)cc1 | . | - | . | ? | .
CCOC(=O)[C@]12CCC=C1N(Cc1ccc3c(c1)OCO3)C(=O)[C@H](CC(=O)NCCCCc1ccccc1)C2 | ? | . | -69 | . | ?
CC(C)Cn1cc(NC(=O)NCc2cccc(Cl)c2)c2ccccc2c1=O | - | - | . | - | -
Cc1ccc2c(CC(=O)NCc3ccccc3)coc2c1C | - | - | . | - | -
Cc1cc(Cl)ccc1OCC(=O)NCC1Cc2cc(-c3cnccn3)ccc2O1 (centres undefined) | . | . | . | . | -
N#Cc1nc(N2CCCCC2)nc(N2CCCCC2)n1 | . | - | . | - | .
Fc1ccc(CCNc2ncnc3nc[nH]c23)cc1 | . | - | . | - | .
O=C(CSc1nc2ccccc2n1Cc1cccc(C(F)(F)F)c1)NCc1ccccc1 | - | - | . | ? | -
CCN(CC)CCNc1nc(C(F)(F)F)nc2c1nnn2Cc1ccccc1 | - | - | -60 | - | -
c1coc(-c2nnc(-c3ccco3)nn2)c1 | - | - | -76 | - | ?
CN(c1ccc(C(=O)N2CCN(Cc3ccc4c(c3)OCO4)CC2)cc1)S(=O)(=O)c1ccccc1 | - | - | -56 | - | ?
CCN(c1cccc(C)c1)S(=O)(=O)c1cc(Br)cc2c1N(C(C)=O)C(C)C2 (centres undefined) | ? | - | . | ? | ?
COc1cc(OC)c(NC(=O)c2cc(C(C)=O)n3ccccc23)cc1Cl | . | - | . | - | .
Cc1cc(C(=O)Nc2cccc(NC(=O)c3ccco3)c2)ccc1[N+](=O)[O-] | - | - | -79 | - | -
